Reference: PubChem BioAssay AID1159580 (chemical genetic matrix, 2015)
Hit rate of the full screen: of about 5,500 compounds, about 2,000 (36%) were called active. About 18% were inconclusive and are not listed. Cut-off read from the data, not from the text of the source: active = normalized growth mostly below about 0.91 (no sharp cut-off); inconclusive = no clear call, values can overlap the other calls; inactive = mostly above about 0.92. This is one part of the list.

Assay: chemical genetic growth profiling, strain panel (AID 1159580);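 note: tested at 20 µM; growth read once vehicle control cultures reached saturation at 30 °C; 1 = growth at the plate median or of vehicle wells; lower values mean less growth of the strain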
Conditions: S. cerevisiae deletion strains, growth OD

Measured: normalized growth

O=C(O)c1ccccc1Nc1ccccc1
active: locus YCL061C, strain MRC1, stronger effect = lower value 0.892 | locus YCL069W, strain vba3, stronger effect = lower value 0.907 | locus YCR088W, strain abp1, stronger effect = lower value 0.907 | locus YDR001C, strain nth1, stronger effect = lower value 0.892 | locus YEL037C, strain rad23, stronger effect = lower value 0.913 | locus YEL061C, strain CIN8 (second series), stronger effect = lower value 0.899 | locus YER111C, strain swi4, stronger effect = lower value 0.908 | locus YGL227W, strain vid30, stronger effect = lower value 0.909 | locus YHR030C, strain SLT2, stronger effect = lower value 0.482 | locus YHR079C, strain IRE1, stronger effect = lower value 0.395 | locus YJL092W, strain hpr5, stronger effect = lower value 0.893 | locus YJL095W, strain BCK1, stronger effect = lower value 0.502 | locus YJL115W, strain asf1, stronger effect = lower value 0.901 | locus YJL129C, strain trk1, stronger effect = lower value 0.847 | locus YJL154C, strain vps35, stronger effect = lower value 0.894 | locus YJR066W, strain TOR1, stronger effect = lower value 0.392 | locus YKR026C, strain gcn3, stronger effect = lower value 0.903 | locus YKR091W, strain srl3, stronger effect = lower value 0.927 | locus YLL041C, strain sdh2, stronger effect = lower value 0.925 | locus YLR113W, strain HOG1, stronger effect = lower value 0.291 | locus YLR262C, strain YPT6 (second series), stronger effect = lower value 0.832 | locus YMR129W, stronger effect = lower value 0.889 | locus YNL183C, strain NPR1, stronger effect = lower value 0.367 | locus YNL322C, strain KRE1 (second series), stronger effect = lower value 0.871 | locus YOR231W, strain MKK1, stronger effect = lower value 0.413 | locus YPL240C, strain hsp82, stronger effect = lower value 0.924 | locus YPL256C, strain CLN2, stronger effect = lower value 0.36
inactive: locus YAL013W, strain DEP1, stronger effect = lower value 1.01 | locus YAL021C, strain ccr4, stronger effect = lower value 0.953 | locus YAL026C, strain drs2, stronger effect = lower value 0.921 | locus YAL030W, strain snc1, stronger effect = lower value 0.94 | locus YAL040C, strain CLN3, stronger effect = lower value 1.01 | locus YBL061C, strain skt5, stronger effect = lower value 0.946 | locus YBR009C, strain hhf1, stronger effect = lower value 0.992 | locus YBR023C, strain chs3, stronger effect = lower value 0.951 | locus YBR171W, strain sec66, stronger effect = lower value 0.894 | locus YBR231C, strain swc5, stronger effect = lower value 0.966 | locus YBR279W, strain paf1, stronger effect = lower value 0.964 | locus YCL011C, strain gbp2, stronger effect = lower value 0.922 | locus YCL016C, strain dcc1, stronger effect = lower value 0.961 | locus YDL005C, strain med2, stronger effect = lower value 0.957 | locus YDL040C, strain nat1, stronger effect = lower value 0.944 | locus YDR069C, strain doa4, stronger effect = lower value 1.01 | locus YDR137W, strain rgp1, stronger effect = lower value 0.86 | locus YDR150W, strain NUM1, stronger effect = lower value 0.994 | locus YDR159W, strain sac3, stronger effect = lower value 0.957 | locus YDR195W, strain ref2 1.05 | locus YDR297W, strain sur2, stronger effect = lower value 0.929 | locus YDR334W, strain swr1, stronger effect = lower value 0.926 | locus YDR335W, strain msn5, stronger effect = lower value 0.941 | locus YDR363W, strain ESC2, stronger effect = lower value 1.01 | locus YDR392W, strain spt3, stronger effect = lower value 0.852 | locus YEL003W, strain gim4, stronger effect = lower value 0.924 | locus YER002W, strain NOP16, stronger effect = lower value 0.941 | locus YER015W, strain faa2, stronger effect = lower value 0.947 | locus YER016W, strain bim1, stronger effect = lower value 0.972 | locus YER155C, strain BEM2 (second series), stronger effect = lower value 0.909 | locus YFR010W, strain ubp6, stronger effect = lower value 0.989 | locus YGL167C, strain pmr1, stronger effect = lower value 0.92 | locus YGL173C, strain kem1, stronger effect = lower value 0.954 | locus YGL240W, strain doc1, stronger effect = lower value 0.985 | locus YGL253W, strain hxk2, stronger effect = lower value 0.926 | locus YGR078C, strain PAC10, stronger effect = lower value 0.964 | locus YHR013C, strain ard1, stronger effect = lower value 0.989 | locus YHR027C, strain rpn1, stronger effect = lower value 0.938 | locus YHR142W, strain chs7, stronger effect = lower value 0.908 | locus YJL095W, strain BCK1 (second series), stronger effect = lower value 0.938 | locus YJL164C, strain tpk1, stronger effect = lower value 0.957 | locus YJL166W, strain qcr8, stronger effect = lower value 0.97 | locus YJL187C, strain SWE1, stronger effect = lower value 0.971 | locus YKL160W, strain elf1, stronger effect = lower value 0.938 | locus YLL001W, strain dnm1, stronger effect = lower value 0.966 | locus YLL026W, stronger effect = lower value 0.934 | locus YLR027C, strain aat2, stronger effect = lower value 0.956 | locus YLR221C, strain rsa3, stronger effect = lower value 0.962 | locus YLR258W, strain gsy2, stronger effect = lower value 0.961 | locus YLR320W, strain mms22, stronger effect = lower value 0.99 | locus YLR342W, strain FKS1, stronger effect = lower value 0.923 | locus YLR357W, strain rsc2, stronger effect = lower value 1.03 | locus YLR370C, strain arc18, stronger effect = lower value 0.945 | locus YLR384C, strain iki3, stronger effect = lower value 0.934 | locus YML120C, strain ndi1, stronger effect = lower value 0.963 | locus YMR058W, strain fet3, stronger effect = lower value 0.935 | locus YMR125W, strain sto1, stronger effect = lower value 0.988 | locus YMR205C, strain PFK2, stronger effect = lower value 1 | locus YMR231W, strain pep5, stronger effect = lower value 0.933 | locus YNL071W, strain lat1, stronger effect = lower value 0.929 | locus YNL128W, strain TEP1, stronger effect = lower value 0.973 | locus YNL175C, strain NOP13, stronger effect = lower value 0.935 | locus YNL197C, strain WHI3, stronger effect = lower value 0.927 | locus YNL209W, strain ssb2, stronger effect = lower value 0.949 | locus YNL224C, strain SQS1, stronger effect = lower value 0.94 | locus YNL248C, strain rpa49, stronger effect = lower value 0.99 | locus YNR049C, strain mso1, stronger effect = lower value 0.922 | locus YOR001W, strain rrp6, stronger effect = lower value 0.951 | locus YOR070C, strain gyp1, stronger effect = lower value 0.945 | locus YOR080W, strain dia2, stronger effect = lower value 0.959 | locus YOR083W, strain WHI5 (second series), stronger effect = lower value 0.982 | locus YOR083W, strain WHI5, stronger effect = lower value 0.929 | locus YOR106W, strain vam3, stronger effect = lower value 0.956 | locus YOR265W, strain rbl2, stronger effect = lower value 0.941 | locus YOR270C, strain vph1, stronger effect = lower value 0.97 | locus YOR290C, strain snf2, stronger effect = lower value 0.934 | locus YPL051W, strain arl3, stronger effect = lower value 0.933 | locus YPL055C, strain LGE1, stronger effect = lower value 1.01 | locus YPL078C, strain atp4, stronger effect = lower value 0.914 | locus YPL106C, strain sse1, stronger effect = lower value 1.01
